6 compounds from PubChem BioAssay can be followed below.

Structures are written as SMILES. The source made the active and inactive calls.

For one experiment, the target named is Albumin (Bos taurus) (UniProt P02769). As to the kind of experiment: compounds binding labelled BSA control protein – biochemical, small-molecule microarray, Alexa647 label, 635/667 nm fluorescence, artefact control for SMM control protein annotation, profiling panel (AID 1118).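 Note: score merges 667 nm emission intensity and signal-to-noise per printed compound spot.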 The note with it: BSA-A647 binding, fluorescence 635 nm, higher = more signal.
Albumin (Bos taurus), sequence (P02769 whole entry, looked up): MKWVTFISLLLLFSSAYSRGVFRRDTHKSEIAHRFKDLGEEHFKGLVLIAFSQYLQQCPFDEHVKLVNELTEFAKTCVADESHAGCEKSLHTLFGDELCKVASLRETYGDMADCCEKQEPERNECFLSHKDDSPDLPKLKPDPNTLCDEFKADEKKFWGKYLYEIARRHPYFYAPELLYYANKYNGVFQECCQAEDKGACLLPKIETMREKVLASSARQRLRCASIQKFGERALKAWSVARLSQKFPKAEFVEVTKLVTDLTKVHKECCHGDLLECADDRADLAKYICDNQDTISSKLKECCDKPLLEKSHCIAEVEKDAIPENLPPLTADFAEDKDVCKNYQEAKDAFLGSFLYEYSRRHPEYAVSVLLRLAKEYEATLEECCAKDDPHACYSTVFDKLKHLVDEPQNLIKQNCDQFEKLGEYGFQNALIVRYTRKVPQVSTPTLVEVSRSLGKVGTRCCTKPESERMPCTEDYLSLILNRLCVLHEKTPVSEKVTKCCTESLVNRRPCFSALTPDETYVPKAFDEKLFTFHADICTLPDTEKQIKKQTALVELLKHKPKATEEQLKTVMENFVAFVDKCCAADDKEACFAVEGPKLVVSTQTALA
Experiment [1] can be described thus: probe aXIP binding to arrayed compounds – biochemical, NeuroSMM set, 635/667 nm fluorescence, primary screen (AID 1119).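 Note: probe is the protein aXip251-270 applied at 1 µg/mL to compound-printed slides; binding of probe to printed compounds measured as 667 nm fluorescence plus signal to noise.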 The note with it: small-molecule microarray, higher = more signal, called active from +8 up or from −8 down.
Experiment [2] in a line: probe aNOTCH3 binding on compound microarray – biochemical, small-molecule microarray, 635/667 nm fluorescence, primary screen (AID 1120).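 Note: probe is a biotin-tagged antibody raised against NOTCH3 rather than NOTCH3 protein; score merges spot fluorescence near 667 nm with spot signal to noise.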 The note with it: higher = more signal.
Experiment [3] in a line: probe aNOTCH2 binding on compound microarray – biochemical, small-molecule microarray, 635/667 nm fluorescence, primary screen (AID 1121).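 Note: score merges feature fluorescence read at 667 nm with its signal to noise.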 The note with it: higher = more signal.
Experiment [4] addresses Carbonic anhydrase 2 (Homo sapiens) (UniProt P00918). Nature of the experiment: compounds binding carbonic anhydrase 2 – biochemical, small-molecule microarray, Alexa647-labelled CAII, profiling panel (AID 1122). The note with it: CAII-A647 binding fluorescence, higher = more signal.
Experiment [5] in a line: COS7 lysate on small-molecule microarray, probe aHis, 635 nm (AID 1123).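 Note: z-score combines 667nm fluorescence intensity with signal-to-noise per printed compound spot.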 The note with it: COS7 cell lysate, fluorescence, higher = more signal.
Experiment [6] in a line: probe aLAP1 signal on lysate-treated microarray – cell lysate, small-molecule microarray, COS7 lysate, primary screen (AID 1124).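 Note: lysate comes from COS7 cells expressing LAP1 and is applied at 0.3 µg/mL; score merges spot fluorescence near 667 nm with signal-to-noise over triplicate slides.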 The note with it: probe aLAP1, fluorescence, higher = more signal.
The next experiment has as its system Sam68 (KHDRBS1). As to the kind of experiment: compounds binding KHDRBS1 protein – biochemical, small-molecule microarray, 635 nm fluorescence, primary screen (AID 1125).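 Note: score merges 667 nm channel intensity with signal to noise over triplicate slides.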 The note with it: higher = more signal.
The subject of experiment [7] is Chordin-like protein 2 (CHRDL2). Nature of the experiment: compounds binding chordin-like 2 – biochemical, small-molecule microarray, 635 nm fluorescence, primary screen (AID 1126).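 Note: printed compound slides probed with Chrdl2 protein at 4 µg/mL for 1 h at 4 C; score merges 667 nm emission intensity with signal to noise over three replicate slides.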 The note with it: fluorescence 635 nm, higher = more signal.
For experiment [8], the target named is Concanavalin-A (Canavalia ensiformis) (UniProt P02866). As to the kind of experiment: compounds binding concanavalin A lectin – biochemical, small-molecule microarray, Alexa647 label, 635 nm, artefact control for SMM control protein annotation, primary screen (AID 1127).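 Note: z combines 667 nm emission intensity with signal-to-noise across three replicate slides.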 The note with it: ConA-A647 binding fluorescence, higher = more signal.
Concanavalin-A (Canavalia ensiformis), sequence (P02866 whole entry, looked up): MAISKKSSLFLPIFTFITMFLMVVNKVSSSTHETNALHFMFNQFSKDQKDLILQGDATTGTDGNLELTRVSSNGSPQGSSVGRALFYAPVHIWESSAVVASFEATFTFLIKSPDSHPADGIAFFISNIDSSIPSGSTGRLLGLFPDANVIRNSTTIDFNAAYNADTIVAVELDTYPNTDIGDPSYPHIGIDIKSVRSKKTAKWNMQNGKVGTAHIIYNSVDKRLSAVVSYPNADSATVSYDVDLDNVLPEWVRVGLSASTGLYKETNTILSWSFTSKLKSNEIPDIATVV
Experiment [9] is described as follows: compounds binding Alexa647 anti-His antibody – biochemical, small-molecule microarray, 635 nm fluorescence, artefact control for SMM control protein annotation, primary screen (AID 1128).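 Note: score merges feature fluorescence with signal-to-noise for each printed compound spot.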 The note with it: higher = more signal.
Experiment [10] deals with Human papillomavirus type 1a E7 protein (residues 1-88). As to the kind of experiment: HPV1a E7 small-molecule binders, primary screen, biochemical, small-molecule microarray, residues 1-88, 635 nm (AID 1129). The note with it: small-molecule microarray binding, fluorescence 635 nm; higher = more signal.
Experiment [11] has as its target Focal adhesion kinase 1 (Homo sapiens) (UniProt Q05397). As to the kind of experiment: PTK2 protein binding on printed compound slides – biochemical, small-molecule microarray, 635/667 nm fluorescence, BSA, DTT, primary screen (AID 1130).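 Note: composite of spot emission at 667 nm and signal to noise over triplicate slides.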 The note with it: 635 nm fluorescence, higher = more signal.
Experiment [12] deals with Fibrinogen (Alexa647-labelled). Nature of the experiment: Alexa647-fibrinogen binding to printed small molecules – biochemical, small-molecule microarray, 635/667 nm fluorescence, artefact control for SMM control-protein annotation, profiling panel (AID 1131).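 Note: z-score merges 667 nm fluorescence with per-spot signal-to-noise over triplicate slides.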 The note with it: fibrinogen-A647 binding fluorescence, higher = more signal.
Experiment [13] concerns the target Follistatin (Homo sapiens) (UniProt P19883). Nature of the experiment: FST protein binding to printed compounds – biochemical, small-molecule microarray, 635/667 nm fluorescence, primary screen (AID 1132). The note with it: 635 nm fluorescence, higher = more signal.
Experiment [14] deals with Fibroblast growth factor 2 (Homo sapiens) (UniProt P09038). Nature of the experiment: basic fibroblast growth factor binding to printed compounds – biochemical, small-molecule microarray, 635/667 nm fluorescence, primary screen (AID 1133). The note with it: FGF2, fluorescence 635/667, higher = more signal.
Fibroblast growth factor 2 (Homo sapiens), sequence (P09038 whole entry, looked up): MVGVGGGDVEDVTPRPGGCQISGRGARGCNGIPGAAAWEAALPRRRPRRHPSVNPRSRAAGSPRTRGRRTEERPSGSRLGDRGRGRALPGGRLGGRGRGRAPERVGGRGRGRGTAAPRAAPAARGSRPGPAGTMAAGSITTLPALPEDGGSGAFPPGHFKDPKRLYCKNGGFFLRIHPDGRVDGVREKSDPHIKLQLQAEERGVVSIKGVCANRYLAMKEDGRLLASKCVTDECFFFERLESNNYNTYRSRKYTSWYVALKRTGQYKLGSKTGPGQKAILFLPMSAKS
The nature of experiment [15]: JC-1 mitochondrial potential readout, lung cancer cells – cell-based, A549, JC-1 fluorescence, basal, 24 h, 100 nL, profiling panel (AID 1138).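 Note: A549 lung adenocarcinoma cells under basal conditions with no added stimulus; test concentration not given here.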 The note with it: higher = more signal.
For the next experiment, the system named is Lefty1. Nature of the experiment: Lefty1 protein binding to printed compounds – biochemical, small-molecule microarray, 635/667 nm fluorescence, primary screen (AID 1139). The note with it: fluorescence 635/667, higher = more signal.
Experiment [16] deals with wheat germ agglutinin (Triticum aestivum), Alexa647-labelled. As to the kind of experiment: Alexa647-WGA lectin binding to printed small molecules – biochemical, small-molecule microarray, 635/667 nm fluorescence, artefact control for SMM control-protein annotation, profiling panel (AID 1140).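 Note: score merges 667 nm feature emission with signal to noise over triplicate slides.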 The note with it: WGA-A647 binding, 635 nm fluorescence, higher = more signal.
Experiment [17] deals with Luciferin 4-monooxygenase (Photinus pyralis) (UniProt P08659). Nature of the experiment: inhibition of purified Photinus pyralis luciferase – biochemical, luminescence, purified enzyme, 2006 set, primary screen (AID 1141).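 Note: cell-free assay with purified firefly luciferase at 100 ng per well in PBS; test concentration not given here.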 The note with it: purified firefly luciferase, SteadyGlo luminescence, 30 min; higher = more signal, called active from +8 up or from −8 down.
Luciferin 4-monooxygenase (Photinus pyralis), sequence (P08659 whole entry, looked up): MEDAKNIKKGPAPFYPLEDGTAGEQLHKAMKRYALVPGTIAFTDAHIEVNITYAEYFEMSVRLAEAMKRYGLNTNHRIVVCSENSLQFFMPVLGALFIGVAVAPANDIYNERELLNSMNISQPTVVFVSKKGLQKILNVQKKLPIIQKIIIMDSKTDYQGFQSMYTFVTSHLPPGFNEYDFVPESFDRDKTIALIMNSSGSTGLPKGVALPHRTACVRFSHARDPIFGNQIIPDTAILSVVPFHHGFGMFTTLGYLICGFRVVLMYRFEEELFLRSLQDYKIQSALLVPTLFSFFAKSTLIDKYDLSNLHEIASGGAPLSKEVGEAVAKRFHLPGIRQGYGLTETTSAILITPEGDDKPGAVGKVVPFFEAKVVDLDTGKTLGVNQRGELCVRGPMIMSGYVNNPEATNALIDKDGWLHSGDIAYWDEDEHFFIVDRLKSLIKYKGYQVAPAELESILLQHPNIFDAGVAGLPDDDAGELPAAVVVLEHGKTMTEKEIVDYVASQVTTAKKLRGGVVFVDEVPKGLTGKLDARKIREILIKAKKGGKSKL

Follistatin (Homo sapiens), sequence (P19883 whole entry, looked up): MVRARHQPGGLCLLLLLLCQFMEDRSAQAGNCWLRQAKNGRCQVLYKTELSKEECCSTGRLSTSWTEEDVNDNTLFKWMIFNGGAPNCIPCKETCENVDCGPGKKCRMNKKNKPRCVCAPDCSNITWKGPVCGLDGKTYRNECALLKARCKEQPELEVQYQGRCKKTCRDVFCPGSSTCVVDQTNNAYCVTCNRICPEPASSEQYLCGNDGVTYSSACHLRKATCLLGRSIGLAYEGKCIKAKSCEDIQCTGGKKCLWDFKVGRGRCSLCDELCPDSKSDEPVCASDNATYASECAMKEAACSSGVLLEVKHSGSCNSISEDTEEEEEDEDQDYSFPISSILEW
Focal adhesion kinase 1 (Homo sapiens), sequence (Q05397 whole entry, looked up): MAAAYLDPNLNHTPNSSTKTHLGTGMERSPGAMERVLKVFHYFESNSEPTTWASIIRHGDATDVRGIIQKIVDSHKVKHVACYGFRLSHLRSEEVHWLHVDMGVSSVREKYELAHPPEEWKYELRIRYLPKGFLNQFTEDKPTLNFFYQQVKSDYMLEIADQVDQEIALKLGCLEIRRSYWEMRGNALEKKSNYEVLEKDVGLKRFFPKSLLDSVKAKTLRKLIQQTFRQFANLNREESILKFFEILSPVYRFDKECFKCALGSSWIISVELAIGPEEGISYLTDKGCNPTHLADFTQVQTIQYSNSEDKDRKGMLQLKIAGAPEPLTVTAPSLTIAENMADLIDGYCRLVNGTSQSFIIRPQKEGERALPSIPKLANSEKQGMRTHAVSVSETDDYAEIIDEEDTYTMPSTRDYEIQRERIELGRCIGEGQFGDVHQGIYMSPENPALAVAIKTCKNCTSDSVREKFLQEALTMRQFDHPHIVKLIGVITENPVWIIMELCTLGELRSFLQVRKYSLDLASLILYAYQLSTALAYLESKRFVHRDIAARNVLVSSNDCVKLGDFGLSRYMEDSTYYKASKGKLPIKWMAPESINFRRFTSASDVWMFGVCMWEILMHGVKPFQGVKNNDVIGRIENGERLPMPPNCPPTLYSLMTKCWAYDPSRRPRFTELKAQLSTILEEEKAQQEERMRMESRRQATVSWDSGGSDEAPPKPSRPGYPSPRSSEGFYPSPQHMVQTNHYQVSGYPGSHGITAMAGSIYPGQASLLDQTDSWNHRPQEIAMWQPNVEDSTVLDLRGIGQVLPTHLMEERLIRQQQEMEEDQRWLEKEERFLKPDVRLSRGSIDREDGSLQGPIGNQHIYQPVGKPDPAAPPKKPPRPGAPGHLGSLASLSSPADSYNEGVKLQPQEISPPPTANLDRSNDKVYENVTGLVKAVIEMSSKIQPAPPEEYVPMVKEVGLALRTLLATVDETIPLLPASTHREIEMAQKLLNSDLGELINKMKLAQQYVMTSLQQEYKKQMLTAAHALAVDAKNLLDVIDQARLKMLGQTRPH

For `O=C(NCCN1CCOCC1)[C@@H]1c2ccccc2C(=O)N(Cc2ccc(OC(F)(F)F)cc2)[C@H]1c1ccc(CO)cc1`, the composite z-score in the experiment with Albumin (Bos taurus) was 0.816; in experiment [2], -0.0976; in [3], -0.0429; in experiment [4], 0.761; in experiment [5], 1.64; in [6], -0.195. Besides, the composite z-score with Sam68 (KHDRBS1) was 0.686; in experiment [7], -1.49; in experiment [8], -0.159; in [9], 1.97; in experiment [10] it was 0.292; in [11], 0.022. The composite z-score in experiment [12] was -0.419; in [13], 0.0596; in experiment [14], -1.23; in the experiment with Lefty1, -0.332; in experiment [16] it was -0.109. Besides, the composite Z-score in experiment [1] was -0.265 (inactive). The values for the z-score in experiment [15] and in experiment [17] were 2.22 and -0.408 (inactive), respectively.
On to `COCCOC(=O)N1C(=O)[C@@]2(c3cc(C#CCC(C(=O)OC)C(=O)OC)ccc31)[C@H](c1ccc(O)cc1)N1[C@H](c3ccccc3)[C@H](c3ccccc3)OC(=O)[C@H]1[C@@H]2C(=O)Nc1nc2ccccc2s1`, for which the composite z-score with Albumin (Bos taurus) is 0.703; in experiment [2], 0.146; in experiment [3] it was -0.126; in [4] it was 0.342; in [5], 1.17; in [6] it was 0.447. For the same compound, the composite z-score in the experiment on Sam68 (KHDRBS1) amounted to 1.3; in experiment [7], 0.627; in [8], 1.15; in experiment [9] it was 1.15; in [10], 1.21; in experiment [11], 2.02. In addition, the composite z-score in [12] was determined as 0.954; in [13] it was 1.42; in experiment [14] it was 1.54; in the experiment with Lefty1 it was 1.44; in [16] it was 0.968. In experiment [1], the composite Z-score is 0.179 (inactive). The z-score in [15] was -2.1; in experiment [17], -0.344 (inactive).
With `Cc1ccc(F)cc1S(=O)(=O)N[C@H]1CCN(Cc2ccc(OC(C)C)cc2)C1`, the composite z-score with Albumin (Bos taurus) was -0.052; in [2], -0.0244; in experiment [3], -0.19; in experiment [4] it was 0.231; in [5], 1.89; in experiment [6], 0.659. Also, the composite z-score was 0.65 in the experiment on Sam68 (KHDRBS1); 0.544 in experiment [7]; -0.201 in [8]; 0.6 in [9]; -0.296 in [10]; -0.198 in [11]. Moreover, the composite z-score in [12] is -0.71; in experiment [13] it was 0.855; in [14], 0.157; with Lefty1 it was 1.1; in experiment [16], -0.6. In [1], the composite Z-score was -0.058 (inactive). Further, the figures for the z-score in experiment [15] and in experiment [17] were 1.3 and -0.557 (inactive), respectively.
For the compound `COC(=O)[C@@]1(Cc2ccc(OC)cc2)[C@H]2c3cc(C(=O)N4CCCC4)n(Cc4c(CO)[nH]cc(C)c4=O)c3C[C@H]2CN1C(=O)c1ccccc1`, the composite z-score worked out at 1.01 in the experiment with Albumin (Bos taurus); 0.0296 in [2]; 0.257 in experiment [3]; 0.751 in [4]; 3.24 in [5]; 1.32 in experiment [6]. For the same compound, the composite z-score with Sam68 (KHDRBS1) was 0.332; in experiment [7], -0.184; in experiment [8] it was 0.393; in [9], 1; in [10], 1.24; in experiment [11] it was 0.502. For the same compound, the composite z-score in experiment [12] was 0.91; in experiment [13] it was -0.116; in experiment [14], -0.0376; with Lefty1 it was -0.116; in [16] it was 0.723. In experiment [1], the composite Z-score is -0.438 (inactive). The z-score in experiment [15] is 0.534; in experiment [17], 0.835 (inactive).
With `COCCOC(=O)N1C(=O)[C@@]2(c3cc(C#CCCO)ccc31)[C@H](C(N)=O)[C@H]1C(=O)O[C@H](c3ccccc3)[C@H](c3ccccc3)N1[C@@H]2c1ccccc1OCCO`, the composite z-score with Albumin (Bos taurus) is 0.69; in [2] it was 0.0727; in experiment [3], -0.14; in experiment [4], 0.552; in experiment [5], 1.54; in [6] it was 0.45. Further, the composite z-score in the experiment with Sam68 (KHDRBS1) is 1.3; in experiment [7] it was -0.0675; in experiment [8] it was 1.14; in experiment [9], 3.07; in [10] it was 1.21; in experiment [11], 0.425. Further, the composite z-score worked out at 0.897 in [12]; 1.19 in experiment [13]; 0.516 in experiment [14]; 0.673 with Lefty1; 0.713 in experiment [16]. Further, in [1], the composite Z-score was 0.689 (inactive). Moreover, the z-score in experiment [15] was -0.256; in [17], -0.683 (inactive).
On to `CCC(CC)C(O)C1C=CC2C(=O)N(c3ccccc3)C(=O)C2N1Nc1ccccc1F` (stereo not given), for which the composite z-score with Albumin (Bos taurus) came out at 0.86; in experiment [2], 0.188; in experiment [3], 0.001; in experiment [4] it was 0.604; in experiment [5], 1.83; in experiment [6], 0.261. The composite z-score is 0.865 in the experiment on Sam68 (KHDRBS1); 0.118 in experiment [7]; 0.949 in experiment [8]; 1.62 in experiment [9]; 1.16 in [10]; 0.869 in [11]. Further, the composite z-score is 0.94 in experiment [12]; 0.337 in experiment [13]; -0.557 in experiment [14]; 0.128 in the experiment with Lefty1; 0.416 in experiment [16]. In addition, the composite Z-score in [1] was 0.204 (inactive). The z-score is -0.231 in [15] and 0.211 (inactive) in [17].
